Experimental findings from PubChem BioAssay AID2472 (National Center for Advancing Translational Sciences (NCATS), 2010) are described below.

Among all 290,000 compounds or so, about 2,000 (0.69%) were called active. Many of the other results were omitted from the sample, so actives are more common in it than they were. Unmarked numbers belong to inactive results. Cut-off read from the data, not from the text of the source: active = activity change below about -30%; inactive = the rest, inconclusive results apart.
% is set by controls: 0 for no effect and ±100 for the full control effect.

The test is described as follows: qHTS Assay for Inhibitors of Fructose-1,6-bisphosphate Aldolase from Giardia Lamblia: Coupling assay counterscreen. The note with it: coupling enzyme system counterscreen, AmpLite Red fluorescence; at 58.2 µM (top of the series). A digest of the protocol: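 Activity here indicates interference with the coupling reaction, not aldolase inhibition. Compounds at 57.5 uM final met coupling enzymes for 10 min at RT; substrate and AmpLite Red detection followed, with a 525/598 nm fluorescence read after 20 min.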
Take `C=CCOc1ccccc1/C=N/NC(=O)Cc1ccccc1`: the activity change, negative = inhibition was 3.68%.
Regarding `Cc1c(S(=O)(=O)O)oc2c1C(=O)C(=O)c1c-2ccc2c1CCCC2(C)C`, the activity change, negative = inhibition is -38.9% (active).
Consider `O=S(=O)(Nc1ccc2nc(-c3ccco3)[nH]c2c1)c1ccccc1`, for which the activity change, negative = inhibition was -35.1% (active).
With `Cc1ccc(CNC(=O)Cn2cnc(S(=O)(=O)N3CCCCC3)c2)o1` the figure was 0.0578%; with `COc1ccc(N2CCN(C(C)=C3C(=O)c4ccccc4C3=O)CC2)cc1`, -5.52%.
Take `COC(=O)C1=C(C(=O)OC)[C@@H]2N(C)c3ccccc3[C@@]23C[C@@H](C(=O)OC)N(S(=O)(=O)c2cccs2)C3=N1`: the activity change, negative = inhibition is -0.105%.
As for `COc1ccc2c(c1)C=CC1(O2)N(CCO)c2ccccc2C1(C)C` (centres undefined), the figure is -47.2% (active); as for `COc1ccc(OCCCON2C(=O)c3ccccc3C2=O)cc1`, 0.279%; as for `Cc1ccc(-c2ccnc3[nH]n(-c4ccccc4)c(=O)c23)cc1`, 2.09%.
As for `CS(=O)(=O)c1sc2nc(-c3ccccc3)cc(-c3ccccc3)c2c1N`, the figure is 1.12%; as for `Oc1ccc2ccccc2c1C=Nc1ccccc1`, -34.9% (active); as for `Cc1ccc(C23CC4CC(CC(C(=O)NCC(=O)O)(C4)C2)C3)cc1`, 6.61%.
With `CSC(=S)N/N=C/c1c[nH]c2ccccc12`, the activity change, negative = inhibition was -0.216%.
`Cc1cccc2[nH]c(CN(C)C(=O)C3CCC(=O)N(CCc4ccccc4)C3)nc12` (centres undefined): the activity change, negative = inhibition is 2.15%.
With `COc1cccc(-n2cc3c(c2-c2ccccc2)c(=O)n(C)c(=O)n3C)c1` the figure was -16.5%; with `Cc1ccccc1-n1nc(C)c2c1N=C1C(Cl)=CC(Cl)=CN1C2c1ccc(C(=O)O)cc1` (centres undefined), -39.1% (active).
As for `Cc1cccc(C(=O)Nc2nnc(S(=O)(=O)N3CCCCCC3)s2)c1`, the figure is -16.7%; as for `Cc1cc(C)cc(C(=O)NCCN2CCOCC2)c1`, 0.78%; as for `Cc1cccnc1NC(=O)CSc1nnc(COc2ccc(C(C)C)cc2)n1C`, -3.92%.
As for `O=C(COCc1cc(-c2ccc3c(c2)OCO3)on1)N1CCN(c2cccc(Cl)c2)CC1`, the figure is -0.674%.
Regarding `CCOC(=O)CSc1nccc(N(C)C)c1C#N`, the activity change, negative = inhibition was -0.791%.
With `C#CCN1C(=O)C(O)(CC(=O)c2cc(OC)ccc2OC)c2ccccc21` (centres undefined) the figure was 2.24%.
With `O=C1C(Cl)=C(N2CCOCC2)C(=O)N1c1ccccc1` the figure was 4.18%; with `C[C@@H](O)[C@@H]1NC(=O)[C@H](CCCCN)NC(=O)[C@H](Cc2c[nH]c3ccccc23)NC(=O)[C@H](Cc2ccccc2)NC(=O)[C@H](Cc2ccccc2)NC(=O)[C@H](CC(N)=O)NC(=O)[C@H](CCCCN)NC(=O)[C@@H](NC(=O)[C@@H]2CCCN2)CSSC[C@@H](C(=O)N[C@@H](CCCCN)C(=O)O)NC(=O)[C@H](CO)NC(=O)[C@H](CO)NC(=O)[C@H](Cc2ccccc2)NC1=O`, -0.403%.
With `CCOC(=O)C1=C(c2ccc(OC)cc2)C(=O)c2ccccc2C1=O` the figure was -63.5% (active).
As to `CC(=O)c1c(-c2ccccc2)c2ccccc2[nH]c1=O`, the activity change, negative = inhibition is 7.44%.
With `CCN1C(=O)c2cccc3c(S(=O)(=O)Nc4ccccc4O)ccc1c23` the figure was -10.8%.
As for `COC(=O)c1ccc(OCC(=O)NC(C)(C)C)cc1`, the figure is -2.25%; as for `Oc1cc(O)c2c(c1)OC(c1ccc(O)c(O)c1)C(O)C2` (centres undefined), -34.5% (active).
`O=C(Nc1cccc2ncccc12)C(Cl)(Cl)Cl`: the activity change, negative = inhibition was 0.503%.
As for `O=[N+]([O-])c1ccc(C=Nc2ccc(Cl)cc2Cl)s1`, the figure is -32% (active); as for `COC(=O)c1ccc(NC(=O)CSc2nnc(CNc3ccc(OC)cc3)n2C)cc1`, -19.7%.
On to `O=C(N/N=C/c1c(Cl)[nH]c2ccccc12)c1sc2ccccc2c1Cl`, for which the activity change, negative = inhibition was -8.68%.
With `COc1cc(-c2c(-c3ccc4c(c3)OCO4)noc2C)ccc1F` the figure was 4.94%; with `O=C(Nc1cccc([N+](=O)[O-])c1)N1CCc2ccccc2C1`, -5.24%.
With `CC(C)(C)NC(=O)COc1ccc(CNc2ccc3[nH]c(=O)[nH]c3c2)cc1`, the activity change, negative = inhibition is -49.7% (active).
As for `CC(C)(C)c1ccc(C(=O)NCCn2c(N)c(C#N)c3nc4ccccc4nc32)cc1`, the figure is -0.974%.
With `CC(c1ccccn1)N(C)C(=O)c1ccc2nc(Cc3cccc(Cl)c3)oc2c1` (centres undefined) the figure was 1.38%.
With `COc1ccc(CC(=O)NCC(=O)N/N=C/c2cc(Br)ccc2OC)cc1` the figure was -33.8% (active); with `Cc1ccc(CNC(=O)C2(C(F)(F)F)C/C(=C\CCO)CCCO2)o1` (centres undefined), 3.8%; with `O=[N+]([O-])c1ccc(O)c(/C=N/Nc2ccccc2[N+](=O)[O-])c1`, 0.257%.
Regarding `C[n+]1ccc(/C=C/c2c[nH]c3ccccc23)cc1`, the activity change, negative = inhibition is -48.5% (active).
On to `CC(C)CCC(C)NC(=O)c1ccc2nccnc2c1` (centres undefined), for which the activity change, negative = inhibition was 2.87%.
Turning to `CC(C)N1CCc2c(sc(NC(=O)Cc3ccccc3)c2C#N)C1`, the activity change, negative = inhibition is -3%.
Turning to `COc1ccc(/C=N/Nc2nc3ccccc3c(=O)[nH]2)cc1`, the activity change, negative = inhibition is 0.889%.
As for `CC(=O)Oc1cc2c(C(=O)NCCN3CCOCC3)c(C)oc2c2ccccc12`, the figure is -40.7% (active).
With `COc1cccc(CN(C)C(=O)CC23CC4CC(CC(C4)C2)C3)c1OC` the figure was -1.24%; with `Cc1ccc(/C=N/NC(=O)COc2ccccc2-c2ccccc2)cc1`, 0.851%; with `NNC(=O)c1oc2nc(-c3ccccc3)cc(-c3ccco3)c2c1N`, -5.04%.
As for `CCCC(=O)N1CCC(CCC(=O)NC2CC2)CC1`, the activity change, negative = inhibition is 0.0768%.
`COC(=O)C1=C(C(=O)OC)[C@@H]2Nc3ccccc3[C@@]23C[C@@H](C(=O)OC)N(S(=O)(=O)c2ccc([N+](=O)[O-])cc2)C3=N1`: the activity change, negative = inhibition is -1.96%.
In the case of `CCCN1CCN(CCCNC(=O)CN2C(=O)COc3ccccc32)CC1`, the activity change, negative = inhibition is -1.3%.
As for `CN(C)c1ccc(S(=O)(=O)NCC(=O)NCC2CCCCC2)cc1[N+](=O)[O-]`, the activity change, negative = inhibition was -0.658%.
On to `C=C1CCN(Cc2ccc(OC)cc2)S(=O)(=O)c2ccccc21`, for which the activity change, negative = inhibition was -9.95%.
With `CC1(C)c2[nH]c3ccccc3c2C[C@H]2C(=O)N(N)CC(=O)N21` the figure was 2.07%; with `N#Cc1c(-c2ccccc2)cc(-c2ccccc2)nc1SCC(=O)O`, 5.25%.
As to `Cc1onc(-c2ccccc2Cl)c1C(=O)OCC(=O)c1ccccc1`, the activity change, negative = inhibition is -1.67%.
As for `O=C(O)CCC(=O)NCc1ccc2[nH]c3c(c2c1)CCCC3`, the figure is -41.3% (active); as for `O=C1C[C@@H](c2ccc3ccccc3c2)N1S(=O)(=O)c1ccccc1[N+](=O)[O-]`, 11.1%.
As for `O=C(NCc1ccco1)O[C@@H]1C(=O)c2cc(Br)ccc2O[C@H]1c1ccc2c(c1)OCO2`, the figure is -0.223%; as for `CC(C)CNS(=O)(=O)c1ccc(CCC(=O)NCc2ccc(Cl)cc2)cc1`, 2.27%.
As for `COc1ccc(-c2nc3c(c4c2C[C@H](c2ccccc2)OC4)CN(C(=O)c2ccco2)CC3)c(C)c1`, the figure is -0.274%.
For the compound `COC(=O)N1C(/C=C/C=C/c2ccc(OC)cc2)=Cc2ccccc2C1CC(C)=O` (centres undefined), the activity change, negative = inhibition was -0.194%.
Consider `CC(=O)Nc1ccc(N2C(=O)C3C4C=CC(CC4)C3C2=O)cc1` (centres undefined), for which the activity change, negative = inhibition was -0.366%.
Turning to `COc1ccc(CCC(C)N2CCc3ccccc3C2)cc1` (centres undefined), the activity change, negative = inhibition was -2.37%.
In the case of `Cc1ccc(OCCOCCOc2ccc(Br)cc2/C=N\NC(=O)c2ccncc2)cc1`, the activity change, negative = inhibition was -5.74%.
With `COc1ccc(S(=O)(=O)/N=C2\C=C(NS(=O)(=O)c3ccccc3)C(=O)c3ccccc32)cc1`, the activity change, negative = inhibition was -39.6% (active).
On to `Cn1c(=O)c2cn(-c3cccc4ccccc34)cc2n(C)c1=O`, for which the activity change, negative = inhibition was -34.2% (active).
Take `O=C1C2C(c3ccccc3)CC=CC2C(c2ccoc2)N1Cc1ccccc1` (centres undefined): the activity change, negative = inhibition is 8.25%.
As for `O=S(=O)(Nc1cccc(Oc2ccc(Cl)cc2)n1)c1ccc(F)cc1`, the figure is 3.65%.
`Cc1cc(C)cc(NC(=O)N2CCCCCCC2)c1`: the activity change, negative = inhibition is 1.15%.
As for `COc1ccc(-c2c(-c3ccc(OC)cc3O)nc(C)nc2C(F)(F)F)cc1`, the figure is 2.62%.
Consider `COc1cc(NC(=O)c2ccccc2)c(OC)cc1NC(=O)Cc1ccccc1`, for which the activity change, negative = inhibition was -0.254%.
On to `Cc1ccc(C(=O)N2CCCCCC2)cc1Br`, for which the activity change, negative = inhibition is 0.385%.
`Cc1ccc(OCC(=O)NC(C)c2ccccc2)c([N+](=O)[O-])n1` (centres undefined): the activity change, negative = inhibition is 0.28%.
As for `COc1c(O)ccc2c1CN1CCc3cc4c(cc3C1C2)OCO4` (centres undefined), the figure is -31.7% (active); as for `COC(=O)CCCC1=CC2=CC(=O)C(C)(OC(=O)c3cccs3)C(=O)C2=CN1c1ccc(CO)cc1` (centres undefined), 1.62%; as for `COc1ccccc1S(=O)(=O)c1c(C)cc(C)[nH]c1=O`, 0.55%.
With `CCSc1nsc(NC(=O)Nc2cccc(C(C)=O)c2)n1` the figure was -3.71%; with `COc1cccc(C(=O)CC(=O)C(=O)Nc2ccc([N+](=O)[O-])cc2C)c1`, -0.191%.
Turning to `COc1ccccc1C1C(C(N)=O)=C(C)Nc2nc(CCCO)nn21` (centres undefined), the activity change, negative = inhibition was 1.82%.
As for `COc1ccc(C(=O)N2CCC3(CC2)CCN(c2ccccn2)CC3)cc1`, the figure is -4.93%.
As for `O=C1CN(Cc2ccccc2)S(=O)(=O)c2ccccc21`, the activity change, negative = inhibition was 13.2%.
With `CNC(=O)C1(C)C=CC2(CCCCC2)N1C(C)=O` (centres undefined) the figure was -1.27%; with `COc1ccc(C2CC(O)(c3ccccc3)Oc3cc(C)cc(C)c32)cc1` (centres undefined), -4.71%; with `CN(C)/C=C1/C(=O)Nc2ccccc21`, 2.47%.
With `COc1ccc(CNC(=O)C(C)NCc2ccccc2Cl)cc1` (centres undefined) the figure was -0.161%; with `CCOC(=O)c1cc2n(c1N)-c1ccccc1C2=O`, -30.6% (active); with `COc1ccc(CC(=O)Nc2c(C(N)=O)oc3ccccc23)cc1`, 2.14%.
